Hit rate of the full screen: of about 320,000 compounds, about 9,100 (2.8%) were called active. Roughly 3% stayed inconclusive and do not appear here. The sample holds actives, similar compounds and a random draw of the others, so the mix is not that of the screen. Calls follow the shape of the dose curve; as a rule, active = well fitted activation curve with a large enough effect; inconclusive = small, poorly fitted or top-dose-only effect; inactive = no such curve, though single readings can be large or run the other way.
experiment: qHTS Assay for Rab9 Promoter Activators; conditions: Huh7 Rab9 promoter-luciferase reporter, luminescence, 24 h; series mostly up to 9.22 µM; activation, negative = inhibition: at the top concentration; also: nearly all actives have a fitted effect of over 60% in size; as to activation, negative = inhibition: % of control where 0% means no effect
Method in brief: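 Luciferase signal after 10 min detection reagent at ambient indicates Rab9 promoter upregulation; stably transfected Huh7 cells were treated 24 h with compound in DMSO at 37 °C, 5% CO2.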
Potency is read from the fitted curve at half-maximal effect.

| Structure (SMILES) | activation, negative = inhibition | Potency |
| --- | --- | --- |
| O=C(COC(=O)Cc1ccc(Br)cc1)Nc1ccc(N2CCOCC2)cc1 | -3.87% (inactive) | – |
| COc1ccc(OCCCC(=O)NCCc2ccccc2)cc1 | -0.814% (inactive) | – |
| CCOc1ccc(NS(=O)(=O)c2ccc(Cl)c(C(=O)N(C)Cc3cccnc3)c2)cc1 | -4.89% (inactive) | – |
| CCCc1nc2ccccc2c(=O)n1NC(=O)c1c(O)c2ccccc2[nH]c1=O | -0.479% (inactive) | – |
| CCNC(=O)CC1C(=O)N(c2ccc(OC)cc2)C(=S)N1CCc1ccncc1 (centres undefined) | 1.18% (inactive) | – |
| Cc1cc(C(F)(F)F)nn1-c1nc(-c2ccco2)cc(C(F)(F)F)n1 | 1.18% (inactive) | – |
| CNC(=O)C1CC(=O)N(c2ccc(OCC(=O)Nc3ccccc3C)cc2)C1 (centres undefined) | 5.32% (inactive) | – |
| CC(C)c1ccc(/C=C/C(=O)NNC(=O)c2cccnc2)cc1 | -7.13% (inactive) | – |
| Cc1ccccc1NC(=O)NNC(=O)OC(C)(C)C | -1.38% (inactive) | – |
| c1ccc(C2CCC(N3CCC(N4CCCCC4)CC3)CC2)cc1 (centres undefined) | -8.43% (inactive) | – |
| O=C(Nc1ccccc1)c1ccc(NC(=O)c2cccs2)cc1 | -0.308% (inactive) | – |
| O=C(O)c1ccccc1C(=O)Nc1nc(-c2ccccc2)cs1 | 2.84% (inactive) | – |
| CCCCN(C(=O)c1ccc(S(=O)(=O)N2CCOCC2)cc1)C1CCS(=O)(=O)C1 (centres undefined) | 1.73% (inactive) | – |
| Cc1csc(NC(=O)CSc2nc(=O)n(CCCN(C)C)c3c2CCC3)n1 | 0.475% (inactive) | – |
| Cc1ccc(C(CC(=O)O)NC(=O)c2ccc(S(=O)(=O)N3CCCC3)cc2)cc1 (centres undefined) | -1.46% (inactive) | – |
| CC(C)(C)OC(=O)N[C@H](C(=O)OC(C)(C)C)c1ccc(Br)cc1 | -3.11% (inactive) | – |
| CNS(=O)(=O)c1cccc(C(=O)OCCCC(=O)c2ccccc2)c1 | -6.66% (inactive) | – |
| COc1ccc(C2Nc3ccccc3C(=O)N2c2ccc(Cl)cc2)cc1Cn1cc([N+](=O)[O-])cn1 (centres undefined) | – | 2 µM (active) |
| Cc1cnc(NC(=O)c2ccccn2)s1 | – | 0.282 µM (active) |
| O=C(Nc1ccc(Cl)cc1)c1cccc(OC(=S)N2CCOCC2)c1 | -16.8% (inactive) | – |
| O=C(Nc1ccc(O)cc1)c1ccc(NC(=O)c2ccco2)cc1 | 29.1% (inactive) | – |
| Cc1nc2cc(NC(=O)NC3CC3)ccc2n1C | 17.9% (inactive) | – |
| Cc1cc(O)ccc1-c1cnc2ccccc2n1 | 22.3% (inactive) | – |
| Cc1ccnc(Nc2nc3ccccc3s2)n1 | – | 1.41 µM (active) |
| N#Cc1c(NC(=O)C2CCCO2)sc2c1CCCCC2 (centres undefined) | – | 2.24 µM (active) |
| O=C(COc1ccc(Cl)cc1)Nc1ccc2oc(=O)ccc2c1 | 3% (inactive) | – |
| Cc1cc(O)cc(O)c1C(=O)Cc1cnn(-c2ccccc2)c1 | 1.31% (inactive) | – |

| Structure (SMILES) | activation, negative = inhibition | Potency |
| --- | --- | --- |
| N#Cc1ccc(C(=O)OCC(=O)NC(=O)NC2CCCCC2)cc1 | -3.13% (inactive) | – |
| CC(C)OC(=O)c1sc2nc3c(cc2c1N)C(=O)CCC3 | – | 3.55 µM (active) |
| CC(=O)c1cc(C#N)c(N2CC(C)OC(C)C2)nc1C (centres undefined) | -9.19% (inactive) | – |
| Cn1c(CC(=O)Nc2ccccc2)nnc1SCC(=O)c1ccccc1 | -11.8% (inactive) | – |
| O=C(c1cc(-c2ccccc2O)on1)N1CCCC1 | – | 3.98 µM (active) |
| COc1ccc(CC(=O)c2ccc(O)cc2O)cc1OC | -1.28% (inactive) | – |
| CCOc1ccc(NC(=O)Nc2cc(C)on2)cc1 | – | 1.12 µM (active) |
| COc1ccc(-c2csc3nc(-c4ccccc4F)oc(=O)c23)cc1OC | -2.95% (inactive) | – |
| O=C(Nc1ccc(-c2csc(Nc3cccc(C(F)(F)F)c3)n2)cc1)c1cccc(C(F)(F)F)c1 | -13.6% (inactive) | – |
| Cc1ccccc1C(=O)NC(=S)Nc1ccc(N2CCN(C(=O)c3ccccc3)CC2)cc1 | -8.82% (inactive) | – |
| O=C(Nc1ccn(Cc2ccccc2)n1)c1cccc(F)c1 | – | 1.41 µM (active) |
| Cc1cc(NC(=O)COc2ccccc2C#N)no1 | – | 3.55 µM (active) |
| O=C(Nc1ccc2c(c1)CCC2)c1ccc(Br)s1 | – | 1.12 µM (active) |
| O=C(CSc1ccccc1)Nc1cccc(S(=O)(=O)N2CCOCC2)c1 | -4% (inactive) | – |
| CC1CCCCN1S(=O)(=O)c1ccc(C(=O)Nc2nnc(-c3cccs3)o2)cc1 (centres undefined) | -20.4% (inactive) | – |
| O=C1c2ccccc2C(=O)N1CCC#Cc1ccc2cc(C3(O)CCCCC3)oc(=O)c2c1 | -4.71% (inactive) | – |
| N#C/C(=C1/CCCN1)c1ccccn1 | -3.34% (inactive) | – |
| O=C(Nc1ccc(Cl)cc1)Nc1nnc(/C=C/c2ccccc2)s1 | -6.47% (inactive) | – |
| CC(C)c1ccc(NC(=O)COC(=O)c2ccc(CN3CCCC3=O)cc2)cc1 | -6.29% (inactive) | – |
| O=S(=O)(NCCCN1CCOCC1)c1ccc(F)c(Cl)c1 | -4.67% (inactive) | – |
| CC(OC(=O)c1cc2ccccc2o1)C(=O)Nc1ccc(N2CCOCC2)cc1 (centres undefined) | 4.05% (inactive) | – |
| CCn1cnc2scc(-c3ccc(C)c(C)c3)c2c1=O | -0.893% (inactive) | – |
| Cc1cc(O)c(NC(=O)c2ccc(C)c([N+](=O)[O-])c2)cc1C | – | 2.82 µM (active) |
| Cc1ccc(COC(=O)CN2C(=O)NC3(CCCC3)C2=O)cc1 | 3.61% (inactive) | – |
| CC(Oc1ccc(F)cc1F)C(=O)/C=C/N(C)C (centres undefined) | -3.13% (inactive) | – |
| NS(=O)(=O)c1ccc2nc(NC(=O)C3=COCCO3)sc2c1 | – | 1.12 µM (active) |
| Cc1cc(NC(=O)COn2nnc3ccccc32)no1 | 4.33% (inactive) | – |
